Assay [1] deals with Estrogen receptor (Homo sapiens) (UniProt P03372). As to the kind of experiment: CCTE_Deisenroth_AIME_384WELL_LUC_Active: CCTE's 384-well Estrogen Receptor Transactivation Assay with AIME metabolic competence (ERTA luciferase; metabolism positive), Deisenroth Lab (AID 2284030; active = hit-call score of the fitted dose curve at least 0.9, where 1 is the maximum). In outline: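 VM7Luc4E2 breast cells were given, for 24 hours, medium pre-incubated for 2 hours with parent chemical (0.002-200 uM, 10 concentrations) and alginate-encapsulated phenobarbital/beta-naphthoflavone-induced rat hepatic S9. Luciferase gain of signal was fitted against 17beta-estradiol; n=4 or more.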

Assay [2] in a line: CCTE_Deisenroth_AIME_384WELL_CTox_Active: Cytotoxicity Assessment (CTOX) in CCTE's 384-well Estrogen Receptor Transactivation Assay with AIME metabolic competence (metabolism positive), Deisenroth Lab (AID 2284037; active = hit-call score of the fitted dose curve at least 0.9, where 1 is the maximum;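 also: chemicals first conditioned 2 h by alginate-bound induced rat liver S9 before cells; activity means signal loss indicating cell death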). In outline: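 Chemicals pre-incubated 2 hours with alginate-immobilised phenobarbital/beta-naphthoflavone-induced male Sprague Dawley rat liver S9, then conditioned medium applied 24 hour to VM7Luc4E2 cells. Viability by fluorogenic protease substrate; 10-point series 0.002 - 200 uM.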

The nature of assay [3]: CCTE_Shafer_MEA_dev_firing_rate_mean: CCTE's Neural Network Formation Assay for Mean Firing Rate, Shafer Lab (AID 2284031).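 As to AC50: curve fitted for loss of firing so AC50 reflects decreased mean firing rate.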 In outline:
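Rat primary cortical neurons were seeded on multielectrode arrays and treated from plating through day 12, with redosing at each feed. Spontaneous spiking was recorded four times; mean firing rate AUC was fitted downward against DMSO.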

Assay [4] is described as follows: CCTE_Shafer_MEA_dev_per_burst_spike_percent: CCTE's Neural Network Formation Assay for Percent of Spikes in a Burst, Shafer Lab (AID 2284032).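 As to AC50: fitted as a decrease in burst spike percentage below DMSO baseline.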 In outline: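 Rat primary cortical neurons on 16-electrode MEA wells, dosed from plating day 0 for 12 days with renewal on DIV 5 and 9; spikes-in-bursts percentage averaged over bursting electrodes, collapsed as AUC across days 5, 7, 9, 12; loss direction versus DMSO.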

A short description of assay [5]: CCTE_Deisenroth_AIME_384WELL_CTox_Inactive: Cytotoxicity Assessment (CTOX) in CCTE's 384-well Estrogen Receptor Transactivation Assay without AIME metabolic competence (metabolism negative), Deisenroth Lab (AID 2284039; active = hit-call score of the fitted dose curve at least 0.9, where 1 is the maximum;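 also: cell viability via live-cell protease substrate cleaved to fluorescent probe; loss of fluorescence signal means loss of viability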). In outline: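 Fluorescent protease-substrate viability readout after 24 h exposure of VM7Luc4E2 cells to conditioned medium. Chemicals (0.002–200 uM) first sat 2 h over alginate-water beads, no S9. Data fitted bidirectionally, loss of signal meaning viability loss.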

A short description of assay [6]: CCTE_Shafer_MEA_dev_active_electrodes_number: CCTE's Neural Network Formation Assay for Number of Active Electrodes, Shafer Lab (AID 2284040; active = hit-call score of the fitted dose curve at least 0.9, where 1 is the maximum;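 as to AC50: potency for loss of active electrodes versus DMSO so lower counts are hits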). In outline:
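Primary rat cortical neurons on 16-electrode MEA wells, exposed from day 0 through day 12 with compound renewed at DIV 5 and 9 feeds. Active electrodes (mean firing ≥5 spikes/min) counted at DIV 5, 7, 9, 12; trapezoidal AUC across days, loss-of-signal versus DMSO.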

Assay [7] is described as follows: CCTE_Shafer_MEA_dev_burst_rate: CCTE's Neural Network Formation Assay for Burst Rate, Shafer Lab (AID 2284042).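 As to AC50: potency for loss of burst rate below DMSO control.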 In outline: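 Exposure ran continuously over 12 days of network development in rat cortical cultures, with compound refreshed during full media changes on DIV 5 and 9. Single-electrode bursts per recording time, well-mean over active electrodes, trapezoidal AUC across days 5–12, fitted downward relative to DMSO.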

A short description of assay [8]: CCTE_Shafer_MEA_dev_bursting_electrodes_number: CCTE's Neural Network Formation Assay for Number of Bursting Electrodes, Shafer Lab (AID 2284043; active = hit-call score of the fitted dose curve at least 0.9, where 1 is the maximum;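 as to AC50: potency is for loss of bursting electrodes relative to DMSO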). In outline: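 Primary rat cortical neurons plated on 16-electrode MEA wells, exposed from day 0 with compound renewed at DIV 5 and 9. Electrodes bursting ≥1 burst per 2 min counted on days 5, 7, 9 and 12; trapezoidal AUC across days, fitted for loss versus DMSO.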

Assay [9] in a line: CCTE_Shafer_MEA_dev_per_burst_interspike_interval: CCTE's Neural Network Formation Assay for Burst Interspike Interval, Shafer Lab (AID 2284044).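 Also: mean spike spacing inside bursts as AUC over recordings on days 5 7 9 12.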 Put shortly:
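Mean interspike interval within single-electrode bursts, averaged over bursting electrodes, from rat cortical cultures on MEA plates recorded on days 5, 7, 9 and 12. Continuous compound exposure from plating; trapezoidal AUC fitted downward relative to DMSO.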

Assay [10] in a line: CCTE_Shafer_MEA_dev_burst_duration_mean: CCTE's Neural Network Formation Assay for Mean Burst Duration, Shafer Lab (AID 2284045). In outline: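 Primary rat cortical neurons on 48-well 16-electrode MEA plates, exposed from day 0 with renewal at DIV 5 and 9; spontaneous activity recorded on days 5, 7, 9, 12. Well-mean burst duration across bursting electrodes, collapsed as trapezoidal AUC; DMSO baseline.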

Assay [11] is described as follows: CCTE_Shafer_MEA_dev_interburst_interval_mean: CCTE's Neural Network Formation Assay for Mean Interburst Interval, Shafer Lab (AID 2284046).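 Also: well-mean interburst interval of bursting electrodes as AUC over four recording days; curve fitted for decrease in interburst interval relative to DMSO.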 In outline:
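Primary rat cortical neurons on PEI-coated 48-well MEA plates (laminin added with cells at plating) (16 electrodes/well), exposed from plating day 0 with renewal at DIV 5 and 9. Mean inter-burst interval averaged over bursting electrodes, AUC across days 5, 7, 9, 12; DMSO baseline.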

Assay [12] can be described thus: CCTE_Shafer_MEA_dev_inter_network_spike_interval_mean: CCTE's Neural Network Formation Assay for Mean Inter-network Spike Interval, Shafer Lab (AID 2284047). In outline:
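Mean time between consecutive network-spike peaks, recorded extracellularly (adaptive spike detection) on DIV 5, 7, 9 and 12, summarized as trapezoidal AUC. Rat cortical cultures on MEAs dosed continuously days 0–12, re-dosed at feeds; loss-of-signal fit relative to DMSO.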

Assay [13] is described as follows: CCTE_Shafer_MEA_dev_network_spike_number: CCTE's Neural Network Formation Assay for Number of Network Spikes, Shafer Lab (AID 2284048).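 As to AC50: fit as a loss of signal meaning fewer network spikes than DMSO.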 Put shortly: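 Primary rat cortical neurons on PEI/laminin 48-well MEA plates, dosed from plating day 0 for 12 days, renewed at DIV 5 and 9. Network spike counts recorded DIV 5, 7, 9, 12, collapsed as trapezoidal AUC; DMSO baseline.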

A short description of assay [14]: CCTE_Shafer_MEA_dev_network_spike_peak: CCTE's Neural Network Formation Assay for Mean Number of Electrodes in Network Spike, Shafer Lab (AID 2284049).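 As to AC50: fitted for loss of signal meaning fewer electrodes in network spikes than DMSO.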 Put shortly: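 Network-spike peak electrode count from recordings on days 5, 7, 9 and 12 was combined as trapezoidal area under the curve. Rat cortical cultures were treated continuously from plating, with compound renewed at each feed (DIV 5, 9); fits versus DMSO.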

A short description of assay [15]: CCTE_Shafer_MEA_dev_network_spike_duration_std: CCTE's Neural Network Formation Assay for Standard Deviation of Network Spike Duration, Shafer Lab (AID 2284052).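 Also: hits are decreases in network spike duration SD versus DMSO vehicle.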 In outline: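 Network spike duration variability was collapsed across recordings on days 5, 7, 9 and 12 by trapezoidal area-under-curve and fitted downward against DMSO. Cultures were rat cortical neurons on PEI-coated MEA plates, dosed continuously from plating, refed with compound DIV 5/9.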

The nature of assay [16]: CCTE_Shafer_MEA_dev_per_network_spike_spike_number_mean: CCTE's Neural Network Formation Assay for Mean Number of Spikes in a Network Spike, Shafer Lab (AID 2284053).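 As to AC50: fitted as decrease in spikes per network spike relative to DMSO.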 Put shortly: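 Mean spike count within each network spike, taken in a 0.05 s window at its peak, was recorded on days 5, 7, 9 and 12 and integrated as trapezoidal area under the curve. Rat cortical cultures on MEA plates received continuous compound from day 0, refreshed at medium changes on DIV 5 and 9.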

Assay [17] can be described thus: CCTE_Shafer_MEA_dev_per_network_spike_spike_percent: CCTE's Neural Network Formation Assay for Percent of Spikes in a Network Spike, Shafer Lab (AID 2284054). In outline:
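Rat primary cortical neurons were grown on 48-well MEA plates (16 electrodes/well), exposed from plating day 0 through day 12, with treatment renewed on DIV 5 and 9. Percent of spikes within 0.05 s network-spike peaks was measured, summarised as AUC across days 5, 7, 9, 12.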

Assay [18] can be described thus: CCTE_Deisenroth_AIME_96WELL_CTox_Inactive: Cytotoxicity Assessment (CTOX) in CCTE's 96-well Estrogen Receptor Transactivation Assay without AIME metabolic competence (metabolism negative), Deisenroth Lab (AID 2284029; active = hit-call score of the fitted dose curve at least 0.9, where 1 is the maximum). In outline: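 Chemicals (0.002 - 200 uM, 10 points) incubated 2 h with alginate-water microspheres (no S9), then medium moved onto VM7Luc4E2 cells for 24 h. Viability by protease-substrate cleavage to fluorescent probe; bidirectional fitting.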

Records with an inconclusive call do not appear. The source holds several records for some structures; these can differ, active in one and inactive in another. Calls of active or inactive are those of the source. The calls were made as follows, unless noted: active = hit-call score of the fitted dose curve at least 0.9, where 1 is the maximum; inactive = score below 0.9.

The text below walks through data of PubChem BioAssay (EPA / NIEHS).

Chain of Estrogen receptor (Homo sapiens) (P03372 whole entry, looked up): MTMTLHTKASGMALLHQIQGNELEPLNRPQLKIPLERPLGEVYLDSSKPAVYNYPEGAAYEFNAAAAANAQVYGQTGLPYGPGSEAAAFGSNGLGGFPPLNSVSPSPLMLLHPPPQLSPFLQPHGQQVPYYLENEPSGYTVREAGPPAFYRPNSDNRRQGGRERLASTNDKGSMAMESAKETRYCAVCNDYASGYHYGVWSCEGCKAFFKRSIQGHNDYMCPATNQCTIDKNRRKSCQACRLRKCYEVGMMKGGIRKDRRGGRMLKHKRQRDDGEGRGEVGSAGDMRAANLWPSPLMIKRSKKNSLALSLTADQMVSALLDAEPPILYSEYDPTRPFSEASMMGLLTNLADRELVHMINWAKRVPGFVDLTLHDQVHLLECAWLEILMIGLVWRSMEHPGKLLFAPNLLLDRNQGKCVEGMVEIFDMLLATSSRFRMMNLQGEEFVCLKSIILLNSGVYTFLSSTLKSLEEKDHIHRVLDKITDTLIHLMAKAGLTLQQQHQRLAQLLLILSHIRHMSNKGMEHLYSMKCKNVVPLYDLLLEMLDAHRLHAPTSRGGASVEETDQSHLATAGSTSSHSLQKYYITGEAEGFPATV

Consider `Cc1ccc(N=CN(C)C=Nc2ccc(C)cc2C)c(C)c1`, for which the result in [1] and in [2] was inactive.
A word on the AC50: it is the concentration giving half of the maximal activity seen. `CCSC(=O)N1CCCCCC1`: the outcome in [1], in [3], in assay [4], in assay [2], in assay [5] and in assay [7] was inactive. Besides, the compound was called inactive in assay [9], in assay [10], in [11], in assay [12], in assay [13] and in assay [14]. The result in [15], in [16] and in [17] was inactive. Besides, the AC50 in assay [6] was 3.42 µM (active); in assay [8] it was 1.93 µM (active); in assay [14], 5.75 µM (active).
Take `CS(=O)(=O)c1cc(C(F)(F)F)ccc1C(=O)c1cnoc1C1CC1`: the compound was classed as inactive in assay [1], in [3], in assay [4], in [2], in [5] and in assay [6]. For the same compound, the compound was called inactive in [7], in assay [8], in [9], in assay [10], in [11] and in assay [12]. Further, the result in assay [13], in assay [14], in assay [15], in assay [16] and in [17] was inactive.
On to `CNC(=O)N(C)c1nnc(C(C)(C)C)s1`, for which the outcome in assay [1] was inactive.
On the same count and under the same terms, with `CC(C)N1C(=O)c2ccccc2NS1(=O)=O` the entry was “inactive”.
For the compound `CC1(C)C(C=C(Cl)Cl)C1C(=O)OC(C#N)c1cccc(Oc2ccccc2)c1` (stereo not given), the result in [18], in [3], in [4], in assay [6], in [7] and in [8] was inactive. For the same compound, the outcome in assay [9], in assay [10], in assay [11], in [12], in assay [13] and in [14] was inactive. The outcome in assay [15], in assay [16] and in assay [17] was inactive. Moreover, the AC50 in [1] is 40.8 µM (active); in assay [3], 2.98 µM (active); in assay [4], 10 µM (active); in [5] it was 2.33 µM (active); in assay [6], 9 µM (active); in assay [7], 3.77 µM (active). The AC50 in assay [8] was 6.24 µM (active); in [11], 3.49 µM (active); in assay [13], 2.98 µM (active); in assay [14], 11.4 µM (active); in assay [15], 2.2 µM (active); in [16] it was 6.97 µM (active). In addition, the AC50 in assay [17] was 8.41 µM (active).
For the compound `CCOc1nc(C(Cl)(Cl)Cl)ns1`, the call in assay [1] was inactive.
For the compound `Cc1cc(C)nc(Nc2ccccc2)n1`, the half-maximal activity concentration (AC50) in assay [1] is 93.3 µM (active).
As to `COP(=S)(OC)SCn1nnc2ccccc2c1=O`, the compound was classed as inactive in assay [1], in assay [3], in assay [4], in [2], in assay [7] and in assay [8]. For the same compound, the outcome in [9], in [10], in [11], in assay [12], in assay [13] and in assay [15] was inactive. Also, the AC50 in assay [5] is 100 µM (active); in assay [14], 15 µM (active); in assay [16] it was 24.9 µM (active); in [17], 4.18 µM (active).
